Data from PubChem BioAssay AID1159580 (chemical genetic matrix, 2015).
Several values for one entry are separate records, joined by “and”; a condition that tells them apart may be missing. Identical values can stand only once. Out of some 5,500 compounds screened, about 2,000 (36%) were called active. Roughly 18% stayed inconclusive and do not appear here. Rule as the data show it: active = normalized growth mostly below about 0.91 (no sharp cut-off); inconclusive = no clear call, values can overlap the other calls; inactive = mostly above about 0.92. The list shows a part of the results.

Assay: chemical genetic growth profiling, strain panel (AID 1159580);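 also: tested at 20 µM; growth read once vehicle control cultures reached saturation at 30 °C; 1 = growth at the plate median or of vehicle wells; lower values mean less growth of the strain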
Conditions: growth OD

Measured: normalized growth

COc1cc2c(cc1OC)-c1cc3ccc(OC)c(OC)c3c[n+]1CC2
inactive: S. cerevisiae deletion strains, locus YJR075W, strain HOC1, stronger effect = lower value 0.985 and 1.03 | S. cerevisiae deletion strains, locus YKL009W, strain mrt4, stronger effect = lower value 0.972 and 0.995 | S. cerevisiae deletion strains, locus YKL068W, stronger effect = lower value 0.996 and 1.01 | S. cerevisiae deletion strains, locus YKL085W, strain MDH1 (second series), stronger effect = lower value 0.995 and 0.999 | S. cerevisiae deletion strains, locus YKL085W, strain MDH1, stronger effect = lower value 0.995 and 0.999 | S. cerevisiae deletion strains, locus YKL160W, strain elf1, stronger effect = lower value 0.982 | S. cerevisiae deletion strains, locus YKL190W, strain CNB1, stronger effect = lower value 0.995 and 1.02 | S. cerevisiae deletion strains, locus YKR001C, strain vps1, stronger effect = lower value 0.971 and 1.02 | S. cerevisiae deletion strains, locus YKR026C, strain gcn3, stronger effect = lower value 0.966 | S. cerevisiae deletion strains, locus YKR091W, strain srl3, stronger effect = lower value 0.984 | S. cerevisiae deletion strains, locus YLL001W, strain dnm1, stronger effect = lower value 0.972 | S. cerevisiae deletion strains, locus YLL026W, stronger effect = lower value 0.983 | S. cerevisiae deletion strains, locus YLL041C, strain sdh2, stronger effect = lower value 0.984 | S. cerevisiae deletion strains, locus YLR027C, strain aat2, stronger effect = lower value 0.978 | S. cerevisiae deletion strains, locus YLR039C, strain RIC1, stronger effect = lower value 1 and 0.981 | S. cerevisiae deletion strains, locus YLR058C, strain SHM2, stronger effect = lower value 0.985 and 1.02 | S. cerevisiae deletion strains, locus YLR102C, strain apc9, stronger effect = lower value 0.986 and 1.02 | S. cerevisiae deletion strains, locus YLR113W, strain HOG1, stronger effect = lower value 1.03 | S. cerevisiae deletion strains, locus YLR221C, strain rsa3, stronger effect = lower value 1.01 | S. cerevisiae deletion strains, locus YLR258W, strain gsy2, stronger effect = lower value 1 | S. cerevisiae deletion strains, locus YLR262C, strain YPT6 (second series), stronger effect = lower value 0.969 | S. cerevisiae deletion strains, locus YLR262C, strain YPT6, stronger effect = lower value 1.02 and 0.979 | S. cerevisiae deletion strains, locus YLR268W, strain sec22, stronger effect = lower value 1.01 and 1.04 | S. cerevisiae deletion strains, locus YLR320W, strain mms22, stronger effect = lower value 0.997 | S. cerevisiae deletion strains, locus YLR330W, strain CHS5, stronger effect = lower value 0.991 and 1.01 | S. cerevisiae deletion strains, locus YLR342W, strain FKS1 (second series), stronger effect = lower value 0.978 and 0.987 | S. cerevisiae deletion strains, locus YLR342W, strain FKS1, stronger effect = lower value 0.995 | S. cerevisiae deletion strains, locus YLR357W, strain rsc2, stronger effect = lower value 0.984 | S. cerevisiae deletion strains, locus YLR370C, strain arc18, stronger effect = lower value 0.975 | S. cerevisiae deletion strains, locus YLR371W, strain rom2, stronger effect = lower value 0.978 and 1.01 | S. cerevisiae deletion strains, locus YLR384C, strain iki3, stronger effect = lower value 0.969 | S. cerevisiae deletion strains, locus YLR418C, strain cdc73, stronger effect = lower value 0.994 and 1 | S. cerevisiae deletion strains, locus YML016C, strain PPZ1, stronger effect = lower value 0.982 and 1.01 | S. cerevisiae deletion strains, locus YML032C, strain rad52, stronger effect = lower value 0.972 and 0.998 | S. cerevisiae deletion strains, locus YML120C, strain ndi1, stronger effect = lower value 0.987 | S. cerevisiae deletion strains, locus YML124C, strain tub3, stronger effect = lower value 0.993 and 1.02 | S. cerevisiae deletion strains, locus YMR058W, strain fet3, stronger effect = lower value 0.978 | S. cerevisiae deletion strains, locus YMR078C, strain ctf18, stronger effect = lower value 0.979 and 1.01 | S. cerevisiae deletion strains, locus YMR125W, strain sto1, stronger effect = lower value 0.958 | S. cerevisiae deletion strains, locus YMR129W, stronger effect = lower value 0.985 | S. cerevisiae deletion strains, locus YMR205C, strain PFK2, stronger effect = lower value 0.955 | S. cerevisiae deletion strains, locus YMR223W, strain ubp8, stronger effect = lower value 0.977 and 1.01 | S. cerevisiae deletion strains, locus YMR231W, strain pep5, stronger effect = lower value 1 | S. cerevisiae deletion strains, locus YMR263W, strain SAP30, stronger effect = lower value 0.998 | S. cerevisiae deletion strains, locus YMR307W, strain GAS1, stronger effect = lower value 0.984 and 1.03 | S. cerevisiae deletion strains, locus YNL067W, strain RPL9B, stronger effect = lower value 0.998 and 1.05 | S. cerevisiae deletion strains, locus YNL071W, strain lat1, stronger effect = lower value 0.994 | S. cerevisiae deletion strains, locus YNL128W, strain TEP1, stronger effect = lower value 0.999 | S. cerevisiae deletion strains, locus YNL153C, strain GIM3, stronger effect = lower value 1.01 | S. cerevisiae deletion strains, locus YNL183C, strain NPR1, stronger effect = lower value 0.978 | S. cerevisiae deletion strains, locus YNL209W, strain ssb2, stronger effect = lower value 0.977 | S. cerevisiae deletion strains, locus YNL233W, strain BNI4, stronger effect = lower value 0.981 and 1.03 | S. cerevisiae deletion strains, locus YNL248C, strain rpa49, stronger effect = lower value 0.982 | S. cerevisiae deletion strains, locus YNL250W, strain rad50, stronger effect = lower value 0.989 and 1.02 | S. cerevisiae deletion strains, locus YNL271C, strain bni1, stronger effect = lower value 0.986 and 1.01 | S. cerevisiae deletion strains, locus YNL298W, strain CLA4, stronger effect = lower value 0.995 and 1.02 | S. cerevisiae deletion strains, locus YNL307C, strain MCK1, stronger effect = lower value 0.986 and 1.02 | S. cerevisiae deletion strains, locus YNL322C, strain KRE1 (second series), stronger effect = lower value 0.97 | S. cerevisiae deletion strains, locus YNL322C, strain KRE1, stronger effect = lower value 0.987 and 1.01 | S. cerevisiae deletion strains, locus YNR049C, strain mso1, stronger effect = lower value 0.98 | S. cerevisiae deletion strains, locus YNR052C, strain pop2, stronger effect = lower value 0.995 and 1.02 | S. cerevisiae deletion strains, locus YOL006C, strain TOP1, stronger effect = lower value 1.01 | S. cerevisiae deletion strains, locus YOL012C, strain htz1 0.984 and 1.9 | S. cerevisiae deletion strains, locus YOL147C, strain pex11, stronger effect = lower value 0.991 and 1.01 | S. cerevisiae deletion strains, locus YOR001W, strain rrp6, stronger effect = lower value 0.968 | S. cerevisiae deletion strains, locus YOR061W, strain CKA2, stronger effect = lower value 0.99 and 1 | S. cerevisiae deletion strains, locus YOR069W, strain VPS5, stronger effect = lower value 0.992 and 1.01 | S. cerevisiae deletion strains, locus YOR070C, strain gyp1, stronger effect = lower value 0.986 | S. cerevisiae deletion strains, locus YOR080W, strain dia2, stronger effect = lower value 0.984 | S. cerevisiae deletion strains, locus YOR083W, strain WHI5, stronger effect = lower value 0.999 | S. cerevisiae deletion strains, locus YOR106W, strain vam3, stronger effect = lower value 0.961 | S. cerevisiae deletion strains, locus YOR136W, strain idh2, stronger effect = lower value 0.989 and 1.02 | S. cerevisiae deletion strains, locus YOR144C, strain elg1, stronger effect = lower value 0.989 and 1.01 | S. cerevisiae deletion strains, locus YOR184W, strain ser1, stronger effect = lower value 0.984 and 1 | S. cerevisiae deletion strains, locus YOR231W, strain MKK1, stronger effect = lower value 1.01 | S. cerevisiae deletion strains, locus YOR265W, strain rbl2, stronger effect = lower value 0.973 | S. cerevisiae deletion strains, locus YOR270C, strain vph1, stronger effect = lower value 0.97 | S. cerevisiae deletion strains, locus YOR290C, strain snf2, stronger effect = lower value 0.98 | S. cerevisiae deletion strains, locus YOR316C, strain cot1, stronger effect = lower value 0.986 and 1.01 | S. cerevisiae deletion strains, locus YPL051W, strain arl3, stronger effect = lower value 0.991 | S. cerevisiae deletion strains, locus YPL055C, strain LGE1, stronger effect = lower value 1.03 and 1.02 | S. cerevisiae deletion strains, locus YPL078C, strain atp4, stronger effect = lower value 0.986 | S. cerevisiae deletion strains, locus YPL106C, strain sse1, stronger effect = lower value 0.971 | S. cerevisiae deletion strains, locus YPL240C, strain hsp82, stronger effect = lower value 0.969 | S. cerevisiae deletion strains, locus YPL241C, strain CIN2, stronger effect = lower value 0.995 and 1 | S. cerevisiae deletion strains, locus YPL256C, strain CLN2, stronger effect = lower value 1.03 | S. cerevisiae deletion strains, locus YPR119W, strain clb2, stronger effect = lower value 0.985 and 1.01 | S. cerevisiae deletion strains, locus YPR141C, strain kar3, stronger effect = lower value 0.981 and 1.02 | S. cerevisiae deletion strains, locus YPR163C, strain tif3, stronger effect = lower value 0.992 and 1.03 | S. cerevisiae deletion strains, locus YPR167C, strain met16, stronger effect = lower value 0.983 and 1.01 | S. cerevisiae deletion strains, strain wtn01, stronger effect = lower value 0.972 and 1.03 | S. cerevisiae strains, strain wild type, stronger effect = lower value 0.987
